In the supplement of paper PMC12808144 one finds cell viability data, which are given here for 7 compounds.

The subject of test [1] is NHEM-hTERT. In words: cell viability relative to DMSO control (fraction of DMSO control); higher = less cytotoxic, active = 0.5 or less. The note with it: 1 µM; 120 h. The gist of the method: (§1)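 A library of 315 approved anti-cancer drugs (TargetMol) was acoustically pre-spotted into 384-well plates and tested at 1 µM in duplicate for 120 h. Cells were added in 40 µl per well: NHEM-hTERT immortalized melanocytes at 2500/well, and patient-derived Mel-DCC-11 and its resistant subline Mel-DCC-11-R at 1500/well. The subline was tested both alone and with 8 µM of its selecting drug. Viability was read by ATPlite 1step luminescence, normalised to DMSO controls and averaged over duplicates.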

Test [2] has as its system Mel-DCC-11-R. Briefly: cell viability relative to DMSO control (fraction of DMSO control); higher = less cytotoxic, active = 0.8 or less. The conditions noted are these: 1 µM, 120 h. The essentials: as §1

A number with no mark means an inactive call.

Take `Cc1ccc(=O)n(-c2ccccc2)c1` [Pirfenidone]: the cell viability in test [1] is 1.02; in test [2] (vemurafenib co-treatment 0 µM), 1.03; in test [2] (vemurafenib co-treatment 8 µM), 1.1.
As for `COc1ccc2c(c1OC)C(=O)O[C@@H]2[C@H]1c2c(cc3c(c2OC)OCO3)CC[NH+]1C.[Cl-]` [Noscapine hydrochloride], the results for the cell viability in test [1], in test [2] (vemurafenib co-treatment 0 µM) and in test [2] (vemurafenib co-treatment 8 µM) were 1.13, 1.04 and 1.13, respectively.
For the compound `CCC1=C[C@@H]2CN(C1)Cc1c([nH]c3ccccc13)[C@@](C(=O)OC)(c1cc3c(cc1OC)N(C)[C@H]1[C@@](O)(C(=O)OC)[C@H](OC(C)=O)[C@]4(CC)C=CCN5CC[C@]31[C@@H]54)C2.O=C(O)[C@H](O)[C@@H](O)C(=O)O.O=C(O)[C@H](O)[C@@H](O)C(=O)O` [Vinorelbine Tartrate], the figures for the cell viability in test [1], in test [2] (vemurafenib co-treatment 0 µM) and in test [2] (vemurafenib co-treatment 8 µM) were 0.644, 1.04 and 0.703 (active), respectively.
Regarding `Cc1cn(-c2cc(NC(=O)c3ccc(C)c(Nc4nccc(-c5cnccn5)n4)c3)cc(C(F)(F)F)c2)cn1` [Radotinib], the cell viability in test [1] was 1.09; in test [2] (vemurafenib co-treatment 0 µM), 1.19; in test [2] (vemurafenib co-treatment 8 µM) it was 1.27.
As for `OC[C@H]1O[C@@H](n2cnc3c2NC=NC[C@H]3O)C[C@@H]1O` [Pentostatin], the cell viability in test [1] is 1.1; in test [2] (vemurafenib co-treatment 0 µM) it was 0.905; in test [2] (vemurafenib co-treatment 8 µM) it was 1.2.
For `CN(C)c1nc(N(C)C)nc(N(C)C)n1` [Altretamine], in that order: 0.945, 0.973 and 0.92.
For `C#Cc1cccc(Nc2ncnc3cc4c(cc23)OCCOCCOCCO4)c1` [Icotinib], in that order: 1.18, 1.1 and 0.849.
